PubChem BioAssay AID686978 (National Center for Advancing Translational Sciences (NCATS), 2013)
Screen size: about 420,000 compounds; about 64,000 (15%) were called active. About 27% were inconclusive and are not listed. Calls follow the shape of the dose curve; as a rule, active = well fitted inhibition curve with a large enough effect; inconclusive = small, poorly fitted or top-dose-only effect; inactive = flat fitted curve, though single readings scatter. The list is a sample of the results. Entries that show only a call come without a potency.

assay: qHTS for Inhibitors of human tyrosyl-DNA phosphodiesterase 1 (TDP1): qHTS in cells in absence of CPT; details: DT40 Tdp1-/- hTDP1 cells, no CPT, ATP luminescence, 48 h; activity change, negative = growth inhibition: at 46.2 µM (top of the series); also: nearly all actives have a fitted effect of over 55% in size
Method in brief: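 DT40 Tdp1-/-;hTDP1 cells, no CPT (DMSO vehicle only), 400 cells/well; compounds pin-transferred; ≥48 hr, 37 °C; CellTiter-Glo 30 min RT dark, luminescence read.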
Potency is read from the fitted curve at half-maximal effect.

Compound	Potency
O=C(NCCO)C(=O)NCC(c1ccc2c(c1)OCO2)N1CCN(c2ccc(F)cc2)CC1 (stereo not drawn)	inactive
COc1cccc(C(=O)NC2(C(F)(F)F)C(=O)Nc3c2c(=O)[nH]c(=O)n3-c2ccc(C)cc2)c1 (stereo not drawn)	23.1 µM (active)
O=C(NNC(=O)C1C2CCC(C2)C1C(=O)O)c1ccc(Cl)cc1 (stereo not drawn)	inactive
c1ccc2c(C[n+]3csc4ccccc43)cccc2c1	0.82 µM (active)
O=C(NCc1cn2ccsc2n1)Nc1cccc(Cl)c1	inactive
CCCCn1c(N)c(N(CCC(C)C)C(=O)c2ccc([N+](=O)[O-])o2)c(=O)[nH]c1=O	inactive
CC(=O)c1ccccc1NC(=O)COC(=O)C1COc2ccccc2O1 (stereo not drawn)	inactive
O=C(CSc1nnc2scc(-c3ccc(F)cc3)n12)NCc1ccco1	inactive
S=C(Nc1cccc(Cl)c1)Nc1ccc2c(c1)OCCO2	inactive
CCCCC(=O)Nc1nnc(S(=O)(=O)N(C)Cc2ccco2)s1	inactive
CCOc1ccc(C(=O)NC2CCN(CC(=O)NCc3cccs3)CC2)cc1	inactive
CCOc1ccc(Cn2nnc(C(=O)Nc3ccc(OC)cc3OC)c2N)cc1	inactive
O=C(COC(=O)CNS(=O)(=O)c1ccc(F)c(F)c1F)NC1CCCC1	inactive
COCCNC(=S)N1CCN(C)CC1	inactive
CC(=O)Nc1ccc(S(=O)(=O)N(C)c2ccc(OCC(=O)OCC(=O)N3CCCCC3)cc2)cc1	inactive
CN(C)/N=C/c1cc(Cl)cc([N+](=O)[O-])c1O	inactive
CC(C)(C)c1ccc(C(=O)N2CCC(c3nc(-c4ccc(S(=O)(=O)N5CCCC5)cc4)no3)CC2)cc1	20.6 µM (active)
NC(=S)NN=Cc1ccc(OC(=O)COc2cc(Cl)c(Cl)cc2Cl)cn1	5.8 µM (active)
CC(C)(C)c1ccc(CN2C(=O)c3ccccc3S2(=O)=O)cc1	20.6 µM (active)
O=C(Nc1c(-c2ccccc2)nc2c(Br)cc(Br)cn12)c1ccco1	inactive
CCCc1cc(C(=O)Nc2ccc(Cl)cn2)cs1	inactive
CCNC(=O)COC(=O)CCNC(=O)c1cccc(C)c1	inactive
COc1ccc(CCNc2nc(C)cc(C)n2)cc1OC	inactive
CC(C)(C)OC(=O)N/N=C/c1cn(-c2ccccc2)nc1-c1cccnc1	inactive
CCCN(CC(=O)Nc1ccccc1C)C(=O)c1cc(=O)[nH]c2ccccc12	inactive
O=C(CCc1ccccc1)NNC(=O)c1ccc(Br)cc1	inactive

Compound	Potency
COc1cc(COCC(O)CN2CCN(Cc3ccc4c(c3)OCO4)CC2)cc(OC)c1OC (stereo not drawn)	inactive
CCCCN(C)CCNC(=O)CSCc1ccc(C)cc1	inactive
Cc1c(-c2cccc(Cl)c2)nc2ccccc2c1C(=O)OCC(=O)N(C)C1CCS(=O)(=O)C1 (stereo not drawn)	inactive
CCN(CC)Cc1cc(C(C)=O)ccc1O	inactive
CCC1(CC)NC(=O)N(Cc2nc3ccccc3s2)C1=O	inactive
Cc1ccc2nc(N(CCN(C)C)C(=O)C3=COCCO3)sc2c1	inactive
Cc1ccc(CNC(=O)CSc2nnc3c(n2)[nH]c2ccc(F)cc23)cc1	inactive
Cc1cc(=O)cc(C)n1-c1ccc(Cl)c(Cl)c1	inactive
O=C(COc1ccc(Cl)cc1)NC(=S)Nc1ccccc1N1CCOCC1	inactive
O=C(CSc1nnc(SCc2ccc(F)cc2)s1)Nc1ccc(C(=O)O)cc1	inactive
CCOC(=O)[C@H]1CCC[C@@H](NS(=O)(=O)c2ccc(NC(C)=O)cc2)C1	inactive
Cc1ccc(S(=O)(=O)c2cn(Cc3ccccc3)c3cc(N4CCCC4)c(F)cc3c2=O)c(C)c1	9.2 µM (active)
Cc1ccc2c(NC(=O)C3CC3)cccc2n1	inactive
COc1ccc(NS(=O)(=O)c2ccc(C)c(C(=O)NNC(=O)c3csc(N4CCOCC4)n3)c2)cc1	inactive
Cc1ccc(-n2c(CNc3ccc(F)cc3)nnc2SCC(=O)N2CCOCC2)cc1	inactive
O=C(CN1C(=O)NC2(CCCCCC2)C1=O)NC1CC1	inactive
COc1cc(C(=O)N(Cc2ccc(C(C)C)cc2)C2CCS(=O)(=O)C2)cc(OC)c1OC (stereo not drawn)	inactive
Cc1cc(-c2ccc(S(=O)(=O)N3CCc4ccccc4C3)s2)on1	inactive
O=C(CSCc1c(F)cccc1Cl)NCC1CCCO1 (stereo not drawn)	inactive
Cn1c(=O)c2[nH]c(NCC3CCCO3)nc2n(-c2ccccc2)c1=O (stereo not drawn)	inactive
CCOC(=O)C1=C(C)NC(=O)N(C(C)=O)C1c1ccc(Cl)cc1 (stereo not drawn)	inactive
O=C(Nc1ccccc1C(F)(F)F)c1cc(-c2ccc(O)cc2)on1	inactive
Cc1nc(NCCN)c(C#N)c2c1COC(C)(C)C2	inactive
CC(C)Oc1ccc(Cc2n[nH]c(=S)n2Cc2ccccc2)cc1Cl	inactive
Cc1nnc(SCC2=C(C(=O)O)N3C(=O)C(NC(=O)Cn4nc(C)c(Cl)c4C)C3SC2)s1 (stereo not drawn)	inactive
O=C(COC(=O)c1ncc(Cl)c(Cl)c1Cl)NCc1ccccc1	inactive

Compound	Potency
CC1(C)CC(=O)C=C(Nc2ccccc2)C1	inactive
CCN(CC)CCCNC(=S)N(CCO)Cc1cc2cc3c(cc2[nH]c1=O)OCO3	inactive
c1ccc(-c2cn3c(n2)CCc2ccc4cccnc4c2-3)cc1	16.4 µM (active)
CN1CCN(C(=O)c2ccc(-c3ccc(Br)cc3)o2)CC1	inactive
Nc1ccc2c(c1)C(O)c1ccc(Cl)cc1-2 (stereo not drawn)	inactive
CCOC(=O)C1CCN(S(=O)(=O)c2ccc3c(c2)N(C)C(=O)CC(=O)N3C)CC1	inactive
CCOc1ccc(S(=O)(=O)N2CCN(C(=O)c3oc4ccccc4c3C)CC2)cc1	inactive
CCOC(=O)N1CCN(C(=O)Cn2cnc3ccccc3c2=O)CC1	inactive
COc1ccc(OC)c(/C=C/C(=O)OCC(=O)Nc2ccc3c(c2)OCCO3)c1	16.4 µM (active)
Cc1sc2nc(SCCO)n(-c3ccccc3)c(=O)c2c1C	13 µM (active)
COc1ccc(OC)c(NC(=O)c2cccc(S(=O)(=O)N3CCN(C(C)=O)CC3)c2)c1	inactive
OC(Cc1ccc2ccccc2n1)c1ccc(Cl)c(Cl)c1 (stereo not drawn)	inactive
COC(=O)c1ccc(C(=O)NC2CC(C)(C)Cc3c2cnn3-c2ccc(F)cc2)nc1 (stereo not drawn)	3.66 µM (active)
CCCCn1c(SCC(=O)N2CCOCC2)nc2c1c(=O)n(C)c(=O)n2C	inactive
O=C(Nc1ccc(-c2csc(Nc3cccc(C(F)(F)F)c3)n2)cc1)c1cccc(C(F)(F)F)c1	6.51 µM (active)
CN(C)S(=O)(=O)c1cccc(-c2nn(-c3ccccc3)cc2/C=C2\SC(=S)N(CC(=O)O)C2=O)c1	inactive
CC(C)(C)c1ccc(Oc2ccc(N)cc2)cc1	inactive
Cc1cccc(Nc2cc(C)nc(-n3nc(C)cc3C)n2)c1	3.26 µM (active)
CN1C(=O)/C(=C/C=C2\SCCN2C)OC1=S	inactive
O=C(N/N=C/c1cccc(O)c1)c1cc2c(ccc3ccccc32)o1	inactive
CCC(O)CNc1nc(-n2nc(C)cc2C)nc2sc3c(c12)CC(C)(C)OC3 (stereo not drawn)	10.3 µM (active)
O=C(Cc1ccccc1)N1N=C(c2ccncc2)CC1(O)C(F)(F)F (stereo not drawn)	inactive
CN(CCO)c1ccc(/C=N/Nc2nncc3ccccc23)cc1	14.6 µM (active)
CC(=O)N1CCC2(CCCN(c3ncccn3)C2)CC1	inactive
O=C(CSc1nccc(=O)[nH]1)Nc1ccc(N2CCOCC2)c(Cl)c1	inactive
CCNC(=O)c1cc2n(n1)CCCN(Cc1ccc(C)cc1)C2=O	inactive

Compound	Potency
CCOC(=O)c1cnc2c(C)cc(Cl)cc2c1NCCc1ccc(OC)c(OC)c1	inactive
Clc1ccc(CSc2nnc(/C=C/c3ccccc3)o2)c(Cl)c1	inactive
COc1ccc(NC(=S)N2CCCC(CO)C2)c(OC)c1 (stereo not drawn)	inactive
Cc1nc(SCC(=O)Nc2cc(C)on2)c2c(C)c(C)sc2n1	inactive
CCOc1ccc(C(C)C)cc1S(=O)(=O)n1nc(C)cc1C	13 µM (active)
CCOC(=O)[C@]12CCC=C1N(Cc1cccc3ccccc13)C(=O)[C@H](CC(=O)NCc1cccc(C(F)(F)F)c1)C2	23.1 µM (active)
CCCCCC(=O)Nc1ccc(C(=O)N/N=C/c2ccc([N+](=O)[O-])cc2)cc1	inactive
CCNC(=O)N1CCCC(C(=O)c2ccc(-c3ccccc3)cc2)C1 (stereo not drawn)	9.2 µM (active)
CCn1cc(C(=O)N(C)Cc2ccccc2)c(=O)c2cc(S(=O)(=O)N3CCCCCC3)ccc21	inactive
O=C(OCC(=O)N1CCCCCC1)c1ccc(Br)c(S(=O)(=O)N2CCOCC2)c1	inactive
CC(NC(=O)Cn1cc(C(F)(F)F)cc(Cl)c1=O)c1ccccc1 (stereo not drawn)	inactive
COc1ccc(-c2noc(CNC(=O)C(C)Oc3ccccc3)n2)cc1 (stereo not drawn)	inactive
O=C(CN1C(=O)c2ccc([N+](=O)[O-])cc2C1=O)Nc1nnc(C2CC2)s1	inactive
O=C(COC(=O)Cc1ccccc1F)NCCc1ccccc1	inactive
CCN(Cc1ccccc1)S(=O)(=O)c1cc(C(=O)O)ccc1OC	inactive
COc1ccc(C(=O)C2CCCN(C(=O)c3ccc(OC)o3)C2)c(C)c1 (stereo not drawn)	16.4 µM (active)
CCOc1ccc(Oc2nc(C)cc(OC)n2)nn1	inactive
COc1ccc(Cn2ccc3nc(C)c(C(=O)Nc4ccc(C)c(F)c4)cc3c2=O)cc1	inactive
Cc1ccccc1OCC(=O)N(Cc1cccc(F)c1)C1CCS(=O)(=O)C1 (stereo not drawn)	inactive
CC(C)c1cc(C(=O)N(C)C2CCCN(Cc3ccccc3F)C2)n(C)n1 (stereo not drawn)	25.9 µM (active)
CN(C)c1ccc(/C=c2\[nH]c(=O)/c(=C/c3ccc(N(C)C)cc3)[nH]c2=O)cc1	inactive
COc1ccc(OC)c(S(=O)(=O)NCCC(C)C)c1	inactive
O=C(NCc1ccccn1)Nc1ccc(F)cc1	inactive
O=C(CSCc1ccccc1)Nc1ccccc1	inactive
O=C(Nc1ccc(NC(=O)c2cccs2)cc1)c1ccc2ccccc2c1	inactive
